Screening data: PubChem, National Center for Advancing Translational Sciences (NCATS)
NPC1 promoter act: qHTS Assay for NPC1 Promoter Activators. Huh7 NPC1 promoter luciferase reporter, 24 h. Potency, µM (top dose mostly 9.22 µM), hits mostly activators. 320,000 compounds, 2.4% hits. AID 485313, 2010; note: nearly all actives have a fitted effect of over 60% in size
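Readout is luciferase luminescence, reflecting NPC1 promoter activation in stably transfected Huh7 cells after 24 h compound exposure at 37 °C in reduced-serum medium with 10% FBS.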
SMN2 splice up: qHTS Assay for Enhancers of SMN2 Splice Variant Expression; HEK293 SMN2-luciferase splicing reporter, luminescence, 30-36 h; Potency, µM (doses to about 46.1 µM), most hits filed as activators; 210,000 compounds, 2.8% hits; note: nearly all actives have a fitted effect of over 55% in size
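HEK293 cells carry an SMN2 […]–luciferase reporter in which exon 7 inclusion puts luciferase in frame. Cells were plated 10-12 h before compound addition, then incubated 30-36 h at 37C. ONE-Glo luminescence was read; sodium butyrate at 4.5 mM final served as control.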
ELG1 genotox: qHTS screen for small molecules that induce genotoxicity in human embryonic kidney (HEK293T) cells expressing luciferase-tagged ELG1 | HEK293T ELG1-luciferase reporter, luminescence, 16 h | Potency, µM (highest dose often 46 µM), most hits filed as activators | 330,000 compounds, 1.3% hits | AID 504466, 2011; note: nearly all actives have a fitted effect of over 60% in size
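Cells (2,000/well) expressing the ELG1-luciferase fusion are dosed by pin tool and kept 16 hr at 37 °C, 5% CO2. Signal comes from ONE-Glo luciferase reagent after 30 min at room temperature.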
FLuc counter: qHTS profiling assay for firefly luciferase inhibitor/activator using purifed enzyme and Km concentrations of substrates (counterscreen for miR-21 project); Luciferin 4-monooxygenase (Photinus pyralis), P08659; purified FLuc, Km substrates, luminescence inhibition; Potency, µM (top dose mostly 57.5 µM), usual class: inhibitors; 360,000 compounds, 6.9% hits; AID 588342, 2011; note: nearly all actives have a fitted effect of over 55% in size
Target sequence (P08659 whole entry, looked up): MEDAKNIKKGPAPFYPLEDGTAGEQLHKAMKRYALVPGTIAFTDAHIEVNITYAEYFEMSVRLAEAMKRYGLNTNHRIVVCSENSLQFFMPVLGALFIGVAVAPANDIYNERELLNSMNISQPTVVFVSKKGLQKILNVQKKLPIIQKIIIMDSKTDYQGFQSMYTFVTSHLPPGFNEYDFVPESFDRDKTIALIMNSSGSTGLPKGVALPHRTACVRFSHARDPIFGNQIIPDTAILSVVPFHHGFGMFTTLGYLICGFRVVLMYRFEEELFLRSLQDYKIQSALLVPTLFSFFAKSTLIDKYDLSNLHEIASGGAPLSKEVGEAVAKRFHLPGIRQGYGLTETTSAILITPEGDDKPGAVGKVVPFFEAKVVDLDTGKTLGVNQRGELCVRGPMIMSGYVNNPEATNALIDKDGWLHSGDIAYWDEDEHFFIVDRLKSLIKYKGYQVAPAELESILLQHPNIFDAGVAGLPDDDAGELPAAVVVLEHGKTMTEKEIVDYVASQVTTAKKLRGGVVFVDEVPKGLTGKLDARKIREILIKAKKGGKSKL
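Biochemical qHTS of compounds, final roughly 60 µM downward over six points, against 10 nM purified firefly luciferase using Km concentrations of substrates (10 uM D-luciferin, 10 uM ATP) in Tris acetate pH 7.5 buffer; luminescence output.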
Rab9 prom act: qHTS Assay for Rab9 Promoter Activators. Huh7 Rab9 promoter-luciferase reporter, luminescence, 24 h. Potency, µM (titrated, usually from 9.22 µM), actives largely listed as activators. 320,000 compounds, 2.8% hits. AID 485297, 2010; note: nearly all actives have a fitted effect of over 60% in size
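Luminescence from Amplite-detected luciferase (10 minutes, ambient) reports Rab9 promoter activation. Before that, stable Rab9-luciferase Huh7 cells (1500/well, reduced-serum OP-MEM I plus 10% FBS) were exposed to compound for 24 hours at 37C.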
Numbers stand for hits; 0 = inactive; ? = inconclusive; - = no result shown; [ ] = another dose, or the depositor's remark. Shown are actives, neighbours in structure and some others; about 7.4% of the full set was active somewhere. Calls come from the whole dose curve; as a rule, active = well fitted curve in the direction sought with a large enough effect; inconclusive = small, poorly fitted or top-dose-only effect, or another doubt; inactive = no such curve, though single readings can be large; an effect the other way counts as inactive or inconclusive.

SMILES	NPC1 promoter act	SMN2 splice up	ELG1 genotox	FLuc counter	Rab9 prom act
O=C(Nc1ccc(Cl)cn1)c1ccc2ccccc2n1	?	20µM	?	1.51µM	?
CCOc1ccc(C2C(=O)N(C3CCCCC3)CC(=O)N2CCc2ccccc2)cc1OC (configuration not stated)	-	-	-	0	-
CCOC(=O)c1c(NC(=O)CCCOc2ccc(C(C)(C)C)cc2)sc2c1CCCC2	-	0	-	0	-
Cn1cccc1/C=N/n1c(-c2ccccc2)n[nH]c1=S	0	0	0	0	0
CC(C(=O)N1CCCC1)N(c1ccccc1)S(C)(=O)=O (configuration not stated)	0	-	0	0	0
CC(=O)Nc1ccc(NC(=O)CCCn2nc(C)c3sc4ccccc4c3c2=O)cc1	-	-	-	0	-
O=C(/C(=C/c1cccnc1)n1ccnc1)c1ccc(Cl)cc1Cl	0	-	0	0	0
CN(CCN(C)C(C)(C)C)C(=O)C(c1ccccc1)c1ccccc1	0	-	0	0	0
Cc1ccc(NC(=S)NC(=O)c2ccc(Br)o2)c(C)c1	?	8.9µM	?	9.5µM	2.8µM
Cc1ccc(-c2noc(Cn3cc(S(=O)(=O)N4CCCC4)ccc3=O)n2)cc1	0	-	0	24µM	0
COc1cc2c(C#N)c(N3CCc4ccccc4C3)nc(N)c2c(N)n1	0	0	0	21µM	0
CCCCn1c(N)c(N(CCOC)C(=O)CCc2ccc(OC)cc2)c(=O)[nH]c1=O	0	0	0	0	0
CCNC(=O)c1ccc(CSc2nc3cccnc3n2Cc2ccc(OC)cc2)cc1	-	-	-	21µM	-
O=C(O)c1ccc(N/N=C/c2ccc(C(F)(F)F)cc2)cc1	0	0	0.1µM	0.21µM	?
O=C(CSc1nc2ccccc2[nH]1)c1ccccc1F	1.41µM	-	?	8.49µM	1.58µM
CCOc1cc(/C=N/NC(=O)c2ccc(O)cc2)ccc1Oc1nc(Cl)ncc1F	0	0	0	0	0
CCNC(=O)CSc1nnc(-c2cccs2)o1	0	0	0	0	0
O=C(CCN1C(=O)c2ccccc2S1(=O)=O)Nc1ccc(Cl)cc1	0	-	0	0	0
COc1ccc(CNC(=O)CCCN2C(=O)c3cccnc3Oc3ccc(Cl)cc32)cc1	-	-	-	0	-
COc1ccc(/C=C2\SC(c3ccc(C)cc3)=NC2=O)cc1OC	0	0	0	?	0
Cc1cc(C)c(NC(=O)c2ncoc2-c2ccco2)c(C)c1	-	-	-	0	-
Cc1cc(N2CCC(C)CC2)n2ncc(-c3ccccc3)c2n1	0.35µM	0	0.41µM	0.76µM	0.32µM
Cc1ccc(-c2cc(C(=O)N/N=C/c3c[nH]c4ccccc34)n[nH]2)o1	0	0	0	11µM	0
Cc1cc(C(=O)COC(=O)Cn2c(C(F)(F)F)nc3ccccc32)c(C)n1Cc1ccco1	0	0	0	21.3µM	0
O=C(Nc1cccc(S(=O)(=O)N2CCCCC2)c1)c1cc2ccccc2o1	0	-	0	8.49µM	0
SMILES	NPC1 promoter act	SMN2 splice up	ELG1 genotox	FLuc counter	Rab9 prom act
C/C(=N\Nc1nc2ccc(Cl)cc2o1)c1ccccc1	0	-	0	16.9µM	?
O=C(CSc1ncnc2ccccc12)c1ccco1	3.2µM	-	?	3µM	3.2µM
CCCc1cc(C(=O)Nc2cc(C)on2)no1	0	0	?	21.3µM	0
O=C(Nc1ccc(S(=O)(=O)N2CCOCC2)cc1)c1ccc([N+](=O)[O-])o1	0	-	0	0	0
CCN=C1S/C(=C\c2ccc(-c3cccc(C(=O)O)c3)o2)C(=O)N1CC	0.63µM	3.5µM	1.6µM	0.76µM	0.4µM
O=C(COc1ccc(Br)cc1Cl)NC1CCCCC1	2.8µM	?	?	3µM	1.4µM
CCOc1ccc(Nc2nc(N)c3ccccc3n2)cc1	0.891µM	-	0.58µM	0.426µM	0.708µM
CCOc1ccccc1OCCCC(=O)Nc1nc2ccccc2[nH]1	0	0	0	0	0
COC(=O)N/N=C(\C)c1ccc(-n2ccnc2)cc1	0	0	0	0	0
CCn1c(CC(=O)Nc2cccc(OC)c2)nnc1SCC(=O)Nc1nccs1	0	0	0	0	0
O=C(Nc1ccc(N2CCOCC2)cc1N1CCOCC1)c1ccc(Cl)cc1	0	-	0	0	0
CCC1(C)CC(=O)c2c(ccc3oc(C(=O)NCc4ccccc4)c(C)c23)O1 (configuration not stated)	-	22.4µM	-	9.53µM	-
CC(/C=N/NC(=O)c1n[nH]c2c1CCC2)=C\c1ccccc1	0	?	2.31µM	4.78µM	0
CCCCc1ccc(NC(=S)Nc2cccnc2)cc1	0	0	0	0	0
CCc1c(C(=O)Nc2cc(C)ccc2OC)[nH]c(C)c1C(C)=O	0	0	?	0	0
O=C(NCc1ccccc1Cl)c1ccccc1NC(=O)c1nsc2ccccc12	-	-	-	17µM	-
Nc1nc(SCc2ccccc2)[nH]c(=O)c1-c1ccccc1	?	12.6µM	11.6µM	19µM	?
CS/C(N)=N/N=C/c1cc(C)ccc1O	1.12µM	-	7.3µM	1.2µM	0.159µM
O=C(Nc1ccc2c(c1)OCO2)c1ccc(N2CCCC2)c([N+](=O)[O-])c1	0	0	0	19µM	0
Cc1nn(-c2ccccc2)c(Cl)c1/C=C1\C(=O)N(C)C(=S)N1C	0	0	0	0	0
CC(=O)NC1=NC(=O)/C(=C/c2cc(C)n(-c3ccc(NC(C)=O)cc3)c2C)S1	?	0	0	5.36µM	?
O=Cc1c(-c2ccc(F)cc2)nc2ccccn12	0	0	0	0	0
CC(C)(C)NC(=O)/C=C/c1cccs1	0	0	0	0	0
CN1CCN(c2ccc(NC(=O)c3ccc(-c4ccccc4F)o3)cc2)CC1	3.16µM	-	?	2.69µM	1µM
Cc1cc(=O)n2[nH]c(-c3ccco3)nc2n1	0	0	0	?	0
SMILES	NPC1 promoter act	SMN2 splice up	ELG1 genotox	FLuc counter	Rab9 prom act
O=C(CSc1nnc2ccccn12)Nc1nsc(-c2ccccc2)n1	0	0	0	15µM	0
COc1cccc(OC)c1C(=O)NC(=S)Nc1ccc2c(c1)OCCO2	0	0	?	21µM	0
CCN(CC)C(=O)COC(=O)c1cc(-c2ccc(OC)cc2)nc2ccccc12	0	0	0	7.6µM	0
Cc1ccc(-n2ncc3c(=O)n(CC(=O)N(C(C)C)C(C)C)cnc32)cc1	0	-	0	0	0
Cc1oc(C(=O)Nc2ccc(C(=O)O)cc2)cc1COc1ccccc1	0	0	0	11µM	0
COC(=O)c1ccc(/C=N\N2CCN(Cc3ccc(C)cc3)CC2)cc1	0	0	0	0	0
C=CCc1ccccc1OCC(=O)N/N=C/c1ccc(OC(C)=O)cc1OC(C)=O	0	0	0	0	0
